Measured values published in PubChem BioAssay (NCI).
Where “and” joins values, the source holds several entries; their conditions need not be identical. Equal entries are not always repeated. This is part of a sample that, as a whole, favours compounds with a hit. Of some 83,000 tested, about 20% had one in any assay.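 Each cell line was grown in a 96-well plate and treated with one concentration of compound for 48 hours. Values below 10 were considered active.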 A number with no mark means an inactive call. Calls of active or inactive are those of the source.

tested on: SK-MEL-2 melanoma; assay: NCI-60 one-dose screen, 48 h (100 = growth as untreated, 0 = no growth, -100 = all killed); details: 10 µM unless noted
Protocol: Growth inhibition of the SK-MEL-2 human tumor cell line is measured as a screen for anti-cancer activity. Cells are grown in 96 well plates and exposed to the test compound for 48 hours. Compounds are tested at a single concentration, which is 10^-5 M for most compounds. The reported endpoint is percent growth (GI% or GIPRCNT), where numbers from 0 - 100% represent growth inhibition, and numbers from -100% - 0 represent cell death. For example, a value of 40 represents 60% growth inhibition. A value of 0 means no net growth occurred over the course of the experiment. A value of -40 indicates 40% of cells at the beginning of the experiment died by the end of the experiment. A value of -100 means all cells are dead at the end of the experiment.
NCI-60 Human Tumor Cell Lines Screen was performed using the standard one-dose NCI protocol, which is described in more detail at https://dtp.cancer.gov/discovery_development/nci-60/default.htm.
Compounds with GIPRCNT values below 10 were considered active. Activity score was based on GIPRCNT using the following formula: […]
Score is 0 for GIPRCNT values of 100 or above, 50 for GIPRCNT values of 0, and 100 for GIPRCNT values of -100.

Row | SMILES | growth
1 | S=c1nc[nH]c2nc[nH]c12 | 54.6% [50 µM]
2 | CCC(=O)Oc1ccc(OCc2ccccc2)cc1 | 123%
3 | Clc1ccc2c(c1)N(C1CCCN(Cc3ccccc3)C1)c1ccccc1S2 (stereo not given) | 17.1%
4 | Cc1cnc(N)s1 | 102%
5 | Cn1c(N)c(N=O)c(=O)n(C)c1=O | 108% and 102%
6 | CCOC(=O)C1=C(C)NC(C)=C(C(=O)OCC)C1 | 109% and 110%
7 | Cc1c(O)nc(N)[nH]c1=O | 123%
8 | CCC(C)(O)CCC(C)(O)CC (stereo not given) | 116%
9 | CCOC(=O)C(N)Cc1cc(I)c(O)c(I)c1 (stereo not given) | 108% and 120%
10 | COc1ccc2oc3cc(NCCN(C)C)ccc3c(=O)c2c1 | 108% and 107%
11 | CN(C)C(=N)N=C(N)N | 106% and 25.1%
12 | COc1ccc(/C=N/NC(N)=S)cc1 | 97.5%
13 | CC(NC(=O)CCl)c1ccccc1 (stereo not given) | 104%
14 | CCOC(C)=N | 110%
15 | Cc1ccc2cccc([N+](=O)[O-])c2n1 | 104% and 111%
16 | CC(=O)Nc1cscc1NC(C)=O | 139%
17 | CCN(C)c1ccccc1 | 104%
18 | O=C(NC(CSSCC(NC(=O)OCc1ccccc1)C(=O)O)C(=O)O)OCc1ccccc1 (stereo not given) | 95.4% and 102%
19 | CCCCNC(=O)c1ccccc1C | 100%
20 | COc1ccc([N+](=O)[O-])cc1OC | 123% and 103%

Row | SMILES | growth
21 | COc1cc([C@@H]2c3cc4c(cc3[C@H](O)[C@H]3COC(=O)[C@@H]23)OCO4)cc(OC)c1OC | -23.7% (active)
22 | CN(C)C(=S)N(C)C | 104%
23 | Nc1nc(=S)c2[nH]cnc2[nH]1 | 29.7% and 42.5%
24 | O=[N+]([O-])c1ccc(N2CCN=N2)cc1 | 92.2%
25 | CCOC(=O)c1ccc(C(=N)N)cc1 | 113%
26 | O=C1c2cccnc2-c2ncccc21 | 122% [100 µM]
27 | COCCCNC1=C(C#N)C(=O)NC(c2cccs2)S1 (stereo not given) | 119%
28 | O=COCCCc1ccccc1 | 101%
29 | O=P(O)(O)OC1C(OP(=O)(O)O)C(OP(=O)(O)O)C(OP(=O)(O)O)C(OP(=O)(O)O)C1OP(=O)(O)O.[Cu+2] (stereo not given) | 92.9%
30 | O=C(O)c1cccc(Br)c1 | 105%
31 | CC1(C)CC(=O)NC1=O | 99.2%
32 | Cc1ccc(NC(=S)N/C=C(\c2ccccc2)S(=O)Cc2ccccc2)c(C)c1 (stereo not given) | 103%
33 | O=C1CCC(=O)N1CC1CC2CCC1C2 (stereo not given) | 97.5% and 111%
34 | CCN(CC)Cc1cc2[nH]c3c4ccc(Cl)cc4ncc3c2cc1OC | 160% and 97.9%
35 | Oc1ccc(O)c(-c2ccccc2)c1 | 72.5%
36 | CC1(CO)CCCC1NCCNC1CCCC1(C)CO (stereo not given) | 89.9% and 110%
37 | CCOCCC(=O)O | 109%
38 | NNC(=O)Nc1ccccc1 | 106%
39 | ON=C(C1CCCCC1)C1CCCCC1 | 107%
40 | COC(=O)c1ccccc1Cl | 108%
